Source: PubChem BioAssay (Broad Institute)
Pf Dd2 inh: P. falciparum Dd2 growth inhibition. activity change, % at 10 µM. actives 2.3% (n = 94,000). SYBR Green, 72 h; active compounds read low; in the data active = activity change below about -80%; inconclusive = no clear call, values can overlap the other calls
C diff HTS: inhibitors of Clostridium difficile growth; Clostridium difficile clinical isolate growth, OD600, 24 h; active compounds read low; growth activity, negative = inhibition, % at 16 µg/mL (by protocol); actives 0.25% (n = 86,000); AID 1259249;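 active = mean growth activity at or below -80% and every replicate also at or below -80%; inconclusive = mean at or below -80% but some replicate above -80%; inactive = mean growth activity above -80%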
Numbers stand for hits; . = inactive; ? = inconclusive; / = not tested or not shown. The list is not random: actives were taken first. Their share in the collection is about 2.4%.

SMILES | Pf Dd2 inh | C diff HTS
C[C@@H]1CCCCO[C@H](CN(C)CC2CC2)[C@H](C)CN([C@H](C)CO)C(=O)c2cc(NC(=O)c3ccccc3)ccc2O1 | -81 | .
O=C(c1cccc(F)c1)N1CC2(C1)[C@H](c1ccccc1)[C@@H](CO)N2C(=O)C1CCOCC1 | . | .
C[C@@H]1CN([C@@H](C)CO)C(=O)Cc2cc(NC(=O)Cc3ccccc3)ccc2O[C@@H]1CN(C)Cc1ccc(C(=O)Nc2ccccc2N)cc1 | -81 | .
COc1ccc(NC(=O)N(C)C[C@H]2Oc3ccc(NC(=O)NC4CCCCC4)cc3C(=O)N([C@@H](C)CO)C[C@@H]2C)cc1 | . | .
C[C@H](C(=O)N(C)C[C@@H]1OCc2ccccc2-c2c(n(C)c3ccccc23)C(=O)N([C@@H](C)CO)C[C@H]1C)c1ccccc1 | . | .
C[C@H]1CN([C@@H](C)CO)C(=O)c2ccccc2-c2ccccc2CO[C@@H]1CN(C)Cc1cccc(C(F)(F)F)c1 | . | .
COc1ccccc1CNC(=O)C[C@@H]1C[C@@H]2c3cc(NS(C)(=O)=O)ccc3O[C@@H]2[C@@H](CO)O1 | . | .
COc1ccccc1CN(C)C[C@@H]1OCc2ccccc2-c2c(n(C)c3ccccc23)C(=O)N([C@H](C)CO)C[C@@H]1C | . | .
Cc1noc(C)c1NC(=O)Nc1ccc2c(c1)C(=O)N([C@@H](C)CO)C[C@H](C)[C@H](CN(C)C(=O)C1CCCCC1)OCCCC[C@@H](C)O2 | . | .
Cc1noc(C)c1S(=O)(=O)N(C)C[C@@H]1OCCCC[C@H](C)Oc2ccc(NC(=O)C3CCCCC3)cc2C(=O)N([C@@H](C)CO)C[C@H]1C | -83 | .
COc1cc(CN2[C@@H]3CNC[C@H]2C3c2ccc(-c3cccnc3)cc2)cc(OC)c1 (some centres not stated) | . | .
O=C(C1CCC1)N1CC2(C1)[C@@H](c1ccccc1)[C@H](CO)N2C(=O)c1ccccn1 | . | .
CO[C@@H]1CN(C)C(=O)c2cc(NC(=O)Nc3ccccc3F)ccc2OC[C@@H](C)N(CC2CC2)C[C@@H]1C | . | /
CO[C@H]1CN(C)C(=O)c2ccc(NS(=O)(=O)CC(F)(F)F)cc2OC[C@@H](C)N(Cc2nccs2)C[C@H]1C | -87.6 | /
Cc1noc(C)c1S(=O)(=O)N(C)C[C@H]1OCCCC[C@H](C)Oc2ccc(NC(=O)c3ccccc3)cc2C(=O)N([C@H](C)CO)C[C@H]1C | . | .
C[C@H](CO)N1C[C@H](C)[C@H](CN(C)C(=O)Nc2ccc(C(F)(F)F)cc2)Oc2c(NC(=O)CCCCCC(=O)Nc3ccccc3N)cccc2C1=O | -89 | .
Cc1ccc(S(=O)(=O)N(C)C[C@H]2OCCCC[C@@H](C)Oc3ccc(NC(=O)Nc4ccccc4)cc3C(=O)N([C@H](C)CO)C[C@H]2C)cc1 | -87 | .
C[C@H](CO)N1C[C@H](C)[C@@H](CN(C)Cc2cccc(C(F)(F)F)c2)OCc2ccccc2-c2c(n(C)c3ccccc23)C1=O | ? | .
C[C@H](CO)N1C[C@H](C)[C@@H](CN(C)C(=O)[C@H](C)c2ccccc2)OCc2ccccc2-c2c(n(C)c3ccccc23)C1=O | -93.8 | .
O=C(c1cccnc1)N1CC(=O)N2[C@H](C1)[C@H](c1ccc(-c3ccc(F)cc3)cc1)[C@@H]2CO | . | .
CCCC(=O)N1CCC2(CC1)CN(Cc1ccncc1)[C@@H](CO)c1[nH]c3cc(OC)ccc3c12 | -91.2 | .
COc1ccc(CN(C)C[C@@H]2Oc3c(NC(=O)Nc4ccc(C(F)(F)F)cc4)cccc3C(=O)N([C@H](C)CO)C[C@H]2C)cc1 | . | .
C[C@H]1CN([C@@H](C)CO)C(=O)Cc2cc(NC(=O)C3CC3)ccc2O[C@H]1CN(C)C(=O)Nc1cccc2ccccc12 | . | .
COc1ccc(-c2ccccc2[C@@H]2[C@@H](CO)N(C(=O)C3CC3)[C@H]2C#N)cc1 | . | .
C[C@H](CO)N1C[C@H](C)[C@@H](CN(C)C(=O)Nc2ccc(F)cc2)Oc2cc(/C=C/c3ccccc3)ccc2S1(=O)=O | . | .
SMILES | Pf Dd2 inh | C diff HTS
N#Cc1ccc(-c2ccc([C@@H]3[C@@H]4CN(S(=O)(=O)c5ccc(-c6ccccc6)cc5)C[C@H]3N4)cc2)cc1 | . | .
O=C(C[C@@H]1C=C[C@H](NS(=O)(=O)c2ccccc2)[C@H](CO)O1)N1CCC(Cc2ccccc2)CC1 | . | .
C(=C\c1ccc(C2[C@@H]3CN(Cc4ccc5c(c4)OCO5)C[C@H]2N3)cc1)/c1ccccc1 (some centres not stated) | ? | -99
C[C@@H]1CCCCO[C@@H](CN(C)CC2CCCCC2)[C@@H](C)CN([C@H](C)CO)C(=O)c2cc(NS(=O)(=O)c3cn(C)cn3)ccc2O1 | . | .
C[C@H]1CN([C@@H](C)CO)C(=O)c2cccc(NC(=O)C3CCOCC3)c2O[C@H]1CN(C)Cc1ccc(-c2ccccc2)cc1 | . | .
COc1ccc(NC(=O)N(C)C[C@H]2OCCCC[C@H](C)Oc3ccc(NC(=O)c4ccncc4)cc3C(=O)N([C@@H](C)CO)C[C@@H]2C)cc1 | . | .
O=C(Nc1ccc(F)cc1)N1C[C@H]2[C@@H](c3ccccc31)[C@@H](CO)N2C(=O)c1ccccc1F | . | .
O=C(C[C@H]1C=C[C@@H](NC(=O)CN2CCOCC2)[C@H](CO)O1)NCCc1ccccc1 | . | .
COc1ccc(S(=O)(=O)N(C)C[C@H]2OCCCC[C@@H](C)Oc3ccc(NC(=O)c4ccccc4)cc3C(=O)N([C@@H](C)CO)C[C@@H]2C)cc1 | -83 | .
C[C@@H]1CCCCO[C@@H](CN(C)S(=O)(=O)c2ccc(Cl)cc2)[C@@H](C)CN([C@H](C)CO)C(=O)c2cc(NC(=O)Nc3ccccc3)ccc2O1 | -84 | /
COc1ccc(CN(C)C[C@H]2Oc3c(NC(=O)Nc4ccc(C(F)(F)F)cc4)cccc3C(=O)N([C@@H](C)CO)C[C@H]2C)cc1 | . | -100.8
C[C@H]1CN([C@@H](C)CO)C(=O)Cc2cc(NC(=O)c3ccncc3)ccc2O[C@@H]1CN(C)Cc1ccc(C(=O)Nc2ccccc2N)cc1 | -86 | .
C[C@@H]1CN([C@H](C)CO)C(=O)c2cccc(NC(=O)Nc3cccc4ccccc34)c2O[C@H]1CN(C)C(=O)Nc1ccc2c(c1)OCO2 | . | .
C[C@H]1CN([C@@H](C)CO)S(=O)(=O)c2ccc(C#Cc3ccccc3F)cc2O[C@H]1CN(C)C(=O)c1ccc2c(c1)OCO2 | -88 | .
O=C(C[C@@H]1CC[C@H]2[C@@H](COC[C@H](O)CN2S(=O)(=O)c2ccc(F)cc2)O1)NCC1CCCCC1 | / | .
C[C@@H]1CCCCO[C@@H](CN(C)Cc2ccc(Cl)c(Cl)c2)[C@H](C)CN([C@H](C)CO)C(=O)c2cc(NC(=O)Nc3ccc(C(F)(F)F)cc3)ccc2O1 | -86 | .
Cc1ccc(S(=O)(=O)Nc2ccc3c(c2)C(=O)N([C@H](C)CO)C[C@@H](C)[C@H](CN(C)C(=O)Nc2ccc(F)cc2)OCCCC[C@@H](C)O3)cc1 | -85 | /
N#C[C@H]1[C@@H](c2ccccc2-c2ccccc2F)[C@@H](CO)N1C(=O)C1CCOCC1 | -94.9 | .
C[C@H](CO)N1C[C@H](C)[C@H](CN(C)C(=O)C2CCCCC2)Oc2ncc(/C=C/c3ccccc3)cc2C1=O | ? | .
COc1ccc(NC(=O)Nc2ccc3c(c2)C(=O)N([C@H](C)CO)C[C@@H](C)[C@H](CN(C)S(=O)(=O)c2c(C)noc2C)OCCCC[C@@H](C)O3)cc1 | -80.5 | .
C[C@@H]1CCCCO[C@H](CN(C)C(=O)Nc2ccc(C(F)(F)F)cc2)[C@@H](C)CN([C@@H](C)CO)C(=O)c2cc(NS(=O)(=O)c3cn(C)cn3)ccc2O1 | . | .
Cc1ccc(S(=O)(=O)Nc2ccc3c(c2)C(=O)N([C@H](C)CO)C[C@H](C)[C@@H](CN(C)C(=O)Nc2ccccc2)OCCCC[C@@H](C)O3)cc1 | . | /
O=C(c1ccncc1)N1C[C@H]2[C@@H](c3ccccc31)[C@H](CO)N2C(=O)c1ccccc1F | . | .
C[C@H]1CN([C@@H](C)CO)C(=O)Cc2cc(NC(=O)c3ccncc3)ccc2O[C@H]1CN(C)Cc1ccc(C(=O)Nc2ccccc2N)cc1 | . | .
C[C@H](CO)N1C[C@H](C)[C@@H](CN(C)Cc2ccncc2)OCCCC[C@H](C)Oc2ccc(NC(=O)Nc3ccc(F)cc3)cc2C1=O | . | .
